Calls of active or inactive are those of the source. Rule for the calls: active = hit-call score of the fitted dose curve at least 0.9, where 1 is the maximum; inactive = score below 0.9.
Test: ATG_CMV_CIS: Attagene CIS-FACTORIAL HepG2 Assay for human CMV (Internal Marker) (AID 2282928);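 note: endpoint acts as a background internal control marker rather than a target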
Settings: HepG2 CMV promoter reporter, transcription factor profiling; actives raise or lower the signal
Description: ATG_CIS is a cell-based, multiplexed-readout assay that uses HepG2, a human liver cell line, with measurements taken at 24 hours after chemical dosing in a 24-well plate.ATG_CMV_CIS is one of 52 assay component(s) measured or calculated from the ATG_CIS assay. It is designed to make measurements of mRNA induction, a form of inducible reporter, as detected with fluorescence intensity signals by Reverse transcription polymerase chain reaction (RT-PCR) and Capillary electrophoresis technology.Data from the assay component ATG_CMV_CIS was analyzed into 1 assay endpoint. This assay endpoint, ATG_CMV_CIS, was analyzed with bidirectional fitting relative to DMSO as the negative control and baseline of activity. Using a type of inducible reporter, measures of mRNA for gain or loss-of-signal activity can be used to understand the background control at the transcription factor-level as they relate to the gene . Furthermore, this assay endpoint can be referred to as a secondary readout, because this assay has produced multiple assay endpoints where this one serves a background control function. To generalize the intended target to other relatable targets, this assay endpoint is annotated to the background measurement intended target family, where the subfamily is internal marker.
Human liver HepG2 cells are transiently transfected with multiple reporter transcription units (MRTUs) in 6-well plates using FuGene 6 reagent (Roche; 3 ml FuGene/1 mg DNA). The MRTU constructs are regulated by a cis-regulating element (promoter). […] A major difference between the CIS and TRANS system is that in CIS activities of endogenous TFs are measured, whereas the TRANS assay evaluates changes in activities of exogenous, chimeric NR-Gal4 proteins. […] At the end of 24 hour incubation, total RNA was isolated using TriZol reagent (Invitrogen). The isolated RNA is then reverse-transcribed using oligo(dT) primer and Mo-MLV reverse transcriptase (Invitrogen) with DNAse I (Ambion) treatment for 30 min. The one-tenth of the produced cDNA was amplified by PCR using Taq DNA polymerase (Invitrogen) and two reporter sequence-specific primers. The PCR products were fluorescently labeled by primer extension with 6-arboxyfluorescein (6-FAM) 5'-labeled reporter sequence-specific primer (2 min at 95 C, 20 s at 68 C and 10 min at 72 C) and these products were digested with 5U of HpaI (New England Biolabs) for 2h at 37 C. The fragments were purified using Qiaquick PCR columns (Qiagen), analyzed on an ABI 3130xL genetic analyzer (Applied Biosystems) with peak positions identified by using a set of X-rhodamine (ROX)-labeled MapMarker1000 molecular weight standards (BioVentures). The raw capillary electrophoresis data was processed using Attagraph software (Attagene).

SMILES | outcome | AC50
CC(Cl)(Cl)C(=O)O | inactive | 
CCCCc1ccc(O)cc1 |  | 71.4 µM (active)
Cc1ccc(O)cc1C | inactive | 
FC(F)(F)c1ccc(Cl)cc1 | inactive | 
CC(Cl)CN(C)C (stereo not given) | inactive | 
COC(N)=O | inactive | 
c1ccc(OP(Oc2ccccc2)Oc2ccccc2)cc1 | inactive | 
C/C(=N\NC(=O)Nc1cc(F)cc(F)c1)c1ncccc1C(=O)O | inactive | 
Nc1cc2c3c(c1)C(c1ccccc1)=N[C@@H](NC(=O)c1cccnc1)C(=O)N3CC2 | inactive | 
CC(C)(C)OOC(C)(C)C | inactive | 
O=C(O)C=CC(F)(C(F)(F)F)C(F)(F)F | inactive | 
C=CC(=O)OCC(CC)(COC(=O)C=C)COC(=O)C=C |  | 12.1 µM (active)
FC(F)(F)C(F)(C(F)(F)F)C(F)(F)C(F)(F)CC1CO1 (stereo not given) | inactive | 
O=c1[nH]c2ccccc2c(=O)o1 | inactive | 
CCCCOCC1CO1 (stereo not given) | inactive | 
c1ccc2c(c1)sc1ccccc12 | inactive | 
CCOS(=O)(=O)OCC | inactive | 
CCCCC(CC)COC(=O)c1c(Br)c(Br)c(Br)c(Br)c1C(=O)OCC(CC)CCCC (stereo not given) | inactive | 
O=C(O)C(Cl)Cl | inactive | 
CC(C)Nc1ccc(Nc2ccccc2)cc1 |  | 60 µM (active)

SMILES | outcome | AC50
CCC(C)(C)c1ccc(O)cc1 |  | 49 µM (active)
O=S(=O)(F)C(F)(F)C(F)(F)C(F)(F)C(F)(F)C(F)(F)C(F)(F)C(F)(F)C(F)(F)F | inactive | 
O=C(O)CF | inactive | 
Nc1ccc2ccccc2c1 | inactive | 
CCNc1nc(Cl)nc(NC(C)(C)C)n1 | inactive | 
[N-]=[N+]=[N-] | inactive | 
CCCN(CCC)c1c([N+](=O)[O-])cc(C(C)C)cc1[N+](=O)[O-] |  | 56.2 µM (active)
CCCCC(CC)COP(=O)(Oc1ccccc1)Oc1ccccc1 (stereo not given) |  | 35.4 µM (active)
CC(=O)CCc1ccc2c(c1)OCO2 | inactive | 
Cc1ccc(C(=O)Cl)cc1 | inactive | 
CC(O)C#N (stereo not given) | inactive | 
O=P(Oc1ccccc1)(Oc1ccccc1)Oc1ccccc1 | inactive | 
O=S1(=O)OCC2C(CO1)C1(Cl)C(Cl)=C(Cl)C2(Cl)C1(Cl)Cl (stereo not given) | inactive | 
N#Cc1c(-c2ccc(Cl)cc2)[nH]c(C(F)(F)F)c1Br |  | 3.01 µM (active)
C=CC(=O)OCC(F)(F)C(F)F |  | 150 µM (active)
CCCCOCCOP(=O)(OCCOCCCC)OCCOCCCC | inactive | 
CCOP(=S)(S)OCC | inactive | 
O=S(=O)(c1ccc(O)cc1)c1ccc(O)cc1 | inactive | 
O=C(O)C(F)(OC(F)(F)C(F)(F)C(F)(F)F)C(F)(F)F (stereo not given) | inactive | 
OCC1CO1 (stereo not given) | inactive | 
